This is a sample that favours compounds with a hit; in the whole collection about 12% have one here.
HP1b binding inh: blocks HP1-beta chromodomain binding to methylated histone tails; P83916; AlphaScreen HP1-beta / biotin-H3K9me3 peptide binding; Potency, µM (top dose mostly 114 µM), for the others: top-dose activity change, negative = inhibition, most hits filed as inhibitors; 390,000 tested, 0.56% active; note: nearly all actives have a fitted effect of over 70% in size
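HP1-beta protein (50 nM final) preincubated 30 min at room temperature with biotinylated H3(1-18)K9me3 peptide (50 nM) in PBS pH 7.4, 0.01% Tween-20, then compound added for 30 min. AlphaScreen streptavidin donor/nickel chelate acceptor beads (10 ug/mL final), 30 min dark, luminescence read.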
G9a inh: G9a (human) methyltransferase inhibition. Potency, µM (titrated, usually from 102 µM), for inactives: at the highest dose activity, negative = inhibition, usual class: inhibitors. 350,000 tested, 8.8% active. G9a H3K9 monomethylation, AlphaScreen, 2 h. AID 504332; note: % is set by controls: 0 for no effect and ±100 for the full control effect; nearly all actives have a fitted effect of over 75% in size
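AlphaScreen detection with an anti-monomethyl H3K9 antibody quantified product after a 2 h room-temperature reaction containing 500 nM biotinylated H3K9 peptide, 20 µM SAM and 20 nM enzyme, which had been preincubated 15 min with compound.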
BAZ2B block: BAZ2B (human) inhibition; AlphaScreen BAZ2B-H3K14Ac peptide displacement; Potency, µM (highest dose often 114 µM), inactives show at the highest dose activity change, negative = inhibition, most hits filed as inhibitors; 360,000 tested, 4.4% active; AID 504333; Q9UIF8; note: % is set by controls: 0 for no effect and ±100 for the full control effect; nearly all actives have a fitted effect of over 60% in size
Target sequence (Q9UIF8 whole entry, looked up): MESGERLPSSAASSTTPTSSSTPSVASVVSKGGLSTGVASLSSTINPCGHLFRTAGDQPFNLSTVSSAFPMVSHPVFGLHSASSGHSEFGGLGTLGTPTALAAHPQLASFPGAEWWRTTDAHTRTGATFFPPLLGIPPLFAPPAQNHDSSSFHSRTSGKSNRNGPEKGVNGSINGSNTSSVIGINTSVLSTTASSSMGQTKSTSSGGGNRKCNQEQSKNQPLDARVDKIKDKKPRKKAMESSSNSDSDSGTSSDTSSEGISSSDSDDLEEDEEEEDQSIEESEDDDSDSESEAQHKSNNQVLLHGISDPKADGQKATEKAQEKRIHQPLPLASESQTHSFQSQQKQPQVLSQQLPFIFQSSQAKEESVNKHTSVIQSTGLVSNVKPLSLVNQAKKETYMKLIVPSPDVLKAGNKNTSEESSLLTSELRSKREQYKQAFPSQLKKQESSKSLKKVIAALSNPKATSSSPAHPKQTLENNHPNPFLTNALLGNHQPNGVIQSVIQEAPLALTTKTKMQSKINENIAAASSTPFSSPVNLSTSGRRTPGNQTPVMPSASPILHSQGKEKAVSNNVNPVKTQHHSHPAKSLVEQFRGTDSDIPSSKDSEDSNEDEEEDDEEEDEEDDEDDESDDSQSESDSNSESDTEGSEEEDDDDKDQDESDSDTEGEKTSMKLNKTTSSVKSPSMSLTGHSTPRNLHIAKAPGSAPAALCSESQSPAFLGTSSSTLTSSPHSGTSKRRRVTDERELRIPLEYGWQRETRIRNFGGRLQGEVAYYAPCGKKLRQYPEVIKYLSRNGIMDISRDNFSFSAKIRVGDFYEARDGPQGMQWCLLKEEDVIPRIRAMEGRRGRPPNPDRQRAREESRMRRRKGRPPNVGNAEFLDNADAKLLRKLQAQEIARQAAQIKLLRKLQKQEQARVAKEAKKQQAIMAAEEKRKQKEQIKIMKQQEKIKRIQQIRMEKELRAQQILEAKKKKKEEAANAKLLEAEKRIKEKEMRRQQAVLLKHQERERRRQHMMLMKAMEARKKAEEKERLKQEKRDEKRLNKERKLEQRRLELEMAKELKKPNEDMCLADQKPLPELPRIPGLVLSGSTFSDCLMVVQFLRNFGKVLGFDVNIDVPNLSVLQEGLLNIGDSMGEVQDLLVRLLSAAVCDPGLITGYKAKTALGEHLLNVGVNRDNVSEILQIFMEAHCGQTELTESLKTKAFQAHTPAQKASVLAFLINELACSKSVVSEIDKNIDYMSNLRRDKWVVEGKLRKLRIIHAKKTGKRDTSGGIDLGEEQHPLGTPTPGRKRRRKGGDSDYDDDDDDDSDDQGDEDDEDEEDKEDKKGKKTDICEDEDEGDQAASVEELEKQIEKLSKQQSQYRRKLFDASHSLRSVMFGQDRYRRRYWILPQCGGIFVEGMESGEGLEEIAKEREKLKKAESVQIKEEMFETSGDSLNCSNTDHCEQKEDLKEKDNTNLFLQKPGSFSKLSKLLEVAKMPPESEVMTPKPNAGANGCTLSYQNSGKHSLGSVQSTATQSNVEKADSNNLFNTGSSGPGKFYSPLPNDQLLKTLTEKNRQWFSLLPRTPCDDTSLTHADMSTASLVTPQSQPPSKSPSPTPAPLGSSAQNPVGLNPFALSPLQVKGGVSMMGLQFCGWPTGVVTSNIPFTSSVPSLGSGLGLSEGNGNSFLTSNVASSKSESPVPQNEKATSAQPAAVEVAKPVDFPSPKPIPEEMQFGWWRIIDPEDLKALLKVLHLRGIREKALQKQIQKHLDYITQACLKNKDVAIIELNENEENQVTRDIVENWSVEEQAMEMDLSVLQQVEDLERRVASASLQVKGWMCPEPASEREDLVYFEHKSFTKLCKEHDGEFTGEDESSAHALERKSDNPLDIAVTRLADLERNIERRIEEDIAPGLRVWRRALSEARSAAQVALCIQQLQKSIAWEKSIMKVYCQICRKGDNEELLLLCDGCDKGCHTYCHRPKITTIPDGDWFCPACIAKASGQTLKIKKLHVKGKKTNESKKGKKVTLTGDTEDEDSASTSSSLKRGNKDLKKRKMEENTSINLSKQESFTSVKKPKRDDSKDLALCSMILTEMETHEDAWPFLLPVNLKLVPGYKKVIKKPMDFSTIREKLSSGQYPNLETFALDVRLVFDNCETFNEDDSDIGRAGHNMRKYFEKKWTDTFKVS
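Protein-peptide AlphaScreen: BAZ2B 50 nM, b-H3K14Ac 50 nM, 1x PBS pH 7.4 + 0.01% Tween-20. Preincubation 30 min RT; cpd 30 min RT (top 110 uM); beads 20 min RT, light-protected.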
JMJD2A Tudor inh: blocks the human JMJD2A Tudor domain; AlphaScreen JMJD2A-Tudor / H3K4me3 peptide binding; Potency, µM (highest dose often 114 µM), for the others: top-dose activity change, negative = inhibition, actives largely listed as inhibitors; 390,000 tested, 4.4% active; O75164; note: % is set by controls: 0 for no effect and ±100 for the full control effect; nearly all actives have a fitted effect of over 50% in size
L3MBTL1 block: inhibitors of human L3MBTL1; 230,000 tested, 0.66% active; Potency, µM (highest dose often 57.1 µM), for the others: top-dose activity, negative = inhibition, actives largely listed as inhibitors; AlphaScreen L3MBTL1–H3K9me1 peptide binding; Q9Y468; AID 485360; note: % is set by controls: 0 for no effect and ±100 for the full control effect; nearly all actives have a fitted effect of over 60% in size
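First, the protein-peptide complex forms for 30 min at room temperature (L3MBTL1 50 nM, biotinylated H3K9me1 peptide 75 nM). Next, compounds are pin-transferred and incubated 30 min. Finally, AlphaScreen beads are added and read after 30 min.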
Sfp PPTase inh: inhibitors of Bacillus subtilis Sfp phosphopantetheinyl transferase; 310,000 tested, 3.5% active; Potency, µM, without a hit: largest response in the series, negative = inhibition, actives largely listed as inhibitors; Biochemical Sfp PPTase activity, qHTS; Q9F4F7;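 note: the enzyme is Sfp with the accession as filed and its product quenches rhodamine fluorescence; 0% = enzyme reaction without inhibitor and -100% = no enzyme wells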
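Sfp 15 nM + cpd, 15 min RT; start w/ rhodamine-CoA 5 uM, BHQ-2-YbbR 12.5 uM (final); 50 mM Hepes pH 7.6, 10 mM MgCl2, 0.01% NP-40, 0.01% BSA; read 525/598 nm at 0 and 30 min.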
* hit, by the source's call; ? = inconclusive; . = no result given; [ ] = another dose, or the depositor's remark. Calls come from the whole dose curve; as a rule, active = well fitted curve in the direction sought with a large enough effect; inconclusive = small, poorly fitted or top-dose-only effect, or another doubt; inactive = no such curve, though single readings can be large; an effect the other way counts as inactive or inconclusive. Potency is the fitted concentration of half-maximal effect.

SMILES | HP1b binding inh | G9a inh | BAZ2B block | JMJD2A Tudor inh | L3MBTL1 block | Sfp PPTase inh
CCc1ccc2c(c1)C(NC(C)=O)C(=O)N2CCN1CCOCC1 (stereo not given) | -18%[57 µM] | 28µM* | 13µM* | 10µM* | . | ?
COc1ccc(Nc2c3c(nc4ccc(NC(=O)c5ccc(F)cc5)cc24)CCCC3)cc1OC | ? | ? | 32µM* | 56µM* | . | .
O=C(NC1CCCC1)C(c1ccc(F)cc1)N(Cc1ccc(F)cc1)C(=O)CCl (stereo not given) | 21% | 45µM* | 8% | -23% | 6% | 6%
Cc1nc(NC(=S)NC(=O)c2ccco2)sc1C(=O)N(C)C | 28% | 40µM* | -1% | -12% | . | 22µM*
Cc1ccc(CNC(=O)Cn2ccc3cc(S(=O)(=O)N4CCCC4)ccc32)o1 | 23% | ? | -14%[57.1 µM] | -26% | . | 50µM*
Cc1ccc2[nH]c3c(N4CCN(Cc5ccccc5)CC4)ncnc3c2c1 | -9% | -30%[12.7 µM] | ? | ? | . | -7%
CCCCCCNC(=O)CC(c1ccccc1)c1cc(Br)ccc1O (stereo not given) | 16% | 15%[59 µM] | 37% | -16% | 32% | 28%
Cn1c(SCC(=O)c2ccc(O)c(O)c2)nnc1-c1cccs1 | -5% | . | 50µM* | 25µM* | -83% | -5%
N=C1S/C(=C\c2cn[nH]c2-c2ccc(F)cc2)C(=O)N1c1ccccc1F | 6% | -6% | -2% | 89µM* | 0% | -1%
CCCC(=O)Nc1cc(C(=O)O)ccc1S(=O)(=O)c1ccc(Cl)cc1 | 45% | ? | 0% | -3% | -1% | 1%
COc1cc2ccccc2cc1C(=O)N1CCN(c2nc3ccc(F)cc3s2)CC1 | -2% | -7%[59 µM] | -29% | -33% | . | .
COC(=O)c1cc(S(=O)(=O)NCCN2CCOCC2)cn1C | 35% | 16% | -2% | -3% | . | 10%
CCn1c(O)c(N=NC(=O)CNC(=O)/C=C/c2ccco2)c2ccccc21 | 17% | 56µM* | -5% | -23% | -6% | ?
O=[N+]([O-])c1ccccc1N/N=C/c1cc2ccccc2nc1Cl | 1% | 50µM* | ? | ? | . | 8%
O=C1NCCCc2nonc21 | 26% | 13% | -5% | -3% | 1% | 13%
NS(=O)(=O)c1ccc(CCNC(=O)Cc2ccc(S(=O)(=O)N3CCCC3)s2)cc1 | ? | -33%[59 µM] | 56µM* | ? | ? | 7%
O=C(NC1CCCCC1)C(c1ccncc1)N(Cc1ccc(F)cc1)C(=O)c1ccccn1 (stereo not given) | 38% | ? | 6% | -11% | -7% | 6%
CC(=O)Nc1ccc(SCC(CC(C)C)N2CCN(CCc3ccccc3)CCC2=O)cc1 (stereo not given) | 24% | . | . | -28% | . | -22%
CN(C)S(=O)(=O)c1ccc2c(c1)N(CC(=O)N1CCCCC1)CCS2 | 4%[57 µM] | 14%[59 µM] | -6% | -21% | . | .
Cn1c(SCc2ccccc2)nnc1-c1ccncc1 | 23% | ? | -11% | -12% | 4% | 8%
CN/S(=N/S(=O)(=O)c1ccccc1)c1ccc(C)cc1 (stereo not given) | 28% | 17%[59 µM] | 24% | -4% | -2% | 1%
CC(C)CC(NC(=O)c1cccs1)c1nnc(SCc2ccc(Cl)c(Cl)c2)n1C (stereo not given) | 27% | -13%[59 µM] | -22% | -12%[57.1 µM] | 9% | 17%
N/C(=N\OC(=O)c1ccc(Br)o1)c1ccccn1 | 20% | 20µM* | -35% | -19% | 6% | -2%
O=C(O)c1ccc(-c2cccc(Cl)c2)o1 | 10% | . | . | -24% | . | .
O=C(CSc1ncc(-c2ccc(F)cc2)[nH]1)N1CCCCC1 | 13% | 45µM* | ? | -26% | 1% | 11%
SMILES | HP1b binding inh | G9a inh | BAZ2B block | JMJD2A Tudor inh | L3MBTL1 block | Sfp PPTase inh
CCOC(=O)c1coc(C(=O)OCC)c1C(=O)OCC | 10%[57 µM] | . | . | 8% | . | .
COC(=O)C1CCN(C(=O)COC(=O)C2CCN(S(=O)(=O)c3c(Cl)cccc3Cl)CC2)CC1 | -3% | ? | 1% | -21% | -6% | .
COc1ccc2c(c1)CC(C(=O)NCCN1CCN(c3cccc(Cl)c3)CC1)CO2 (stereo not given) | 6%[57 µM] | ? | ? | ? | . | .
COc1ccc(S(=O)(=O)N2CCOCC2)cc1NC(=O)C1CCN(S(=O)(=O)c2ccc(Cl)cc2)CC1 | 15% | . | . | -2% | . | .
CCN=c1scc(-c2ccccc2)n1/N=C/c1ccccn1 | ? | ? | 14µM* | 28µM* | -21% | -22%
CCOC(=O)c1cnc2ccc(C(=O)OC)cc2c1Nc1ccc(OCc2ccccc2Cl)cc1 | 5% | -4%[59 µM] | 1% | -14% | . | .
CC(=O)c1c(C)[nH]c(C(=O)Nc2nc(-c3ccc(Cl)cc3)cs2)c1C | 1% | ? | 6% | -26% | 18% | -4%
O=C(CSC1=NNC(c2ccccn2)S1)Nc1ccccc1 (stereo not given) | 42% | ? | 5.6µM* | 6.3µM* | . | -14%
COC(=O)c1ccccc1NC(=O)CC(NCc1ccccc1)C(=O)O (stereo not given) | 21% | . | . | 28µM* | . | .
CC1(C(=O)NNC(=O)c2ccc([N+](=O)[O-])cc2)CC1(Br)Br (stereo not given) | 61% | . | -9% | -18% | . | -27%
O=C(OCC(=O)N1CCCC1=O)c1nc(Cl)c(Cl)c(Cl)c1Cl | -2% | . | 71µM* | ? | . | -7%
CN[C@@H]1[C@H](O[C@@H]2O[C@H](C)[C@@](O)(CO)[C@H]2O[C@H]2[C@H](O)[C@H](O)[C@H](N=C(N)N)[C@@H](O)[C@@H]2N=C(N)N)O[C@@H](CO)[C@H](O)[C@H]1O | . | 10µM* | . | . | . | 0%
Cc1ccc(/C=C2\C(=N)N3N=C(CC(=O)N4CCOCC4)SC3=NC2=O)o1 | -16% | 56µM* | -27% | 56µM* | . | 4%
O=C(COc1ccc2c3c(c(=O)oc2c1)CCCC3)NCc1cccnc1 | 53% | 1% | -23% | -11% | . | 18%
Nc1ccc(S(=O)(=O)Nc2ccccc2)cc1 | . | 16%[12.7 µM] | . | . | . | -11%
O=C(NCC(=O)N1CC=C(c2ccccc2)CC1)c1ccc(OC(F)F)cc1 | 28% | . | . | -9% | -4% | .
CCc1nnc(NC(=O)[C@@H](NC(=O)c2cc(OC)cc(OC)c2)C(C)C)s1 | 6% | -6%[12.7 µM] | -3% | -10% | 14% | -6%
CN(CCO)c1ccc(C(C(=O)c2ccccc2)c2ccc(N(C)CCO)cc2)cc1 | ? | 4%[2.33 µM] | 45µM* | 45µM* | ? | .
CCC(C(=O)NCc1ccco1)n1nc(-c2ccc(OC)cc2)ccc1=O (stereo not given) | -32% | ? | 50µM* | ? | -27% | 5%
CCC(C(=O)Nc1ccccc1C(=O)OC)n1nc(C)c2c(C)n(-c3ccc(C)cc3)nc2c1=O (stereo not given) | -4% | -34%[59 µM] | -24% | -27% | . | .

Compound activity as filed in PubChem BioAssay.
